Experimental findings from PubChem BioAssay (Tox21) are described below.

Unmarked numbers belong to inactive results. Records with an inconclusive call do not appear. The source made the active and inactive calls. Unless noted, calls follow the shape of the full dose curve.

Assay [1] can be described thus: Nuclear factor erythroid 2-related factor 2/antioxidant responsive element (Nrf2/ARE) small molecule agonists: qHTS cell viability counter screen in human keratinocytes (AID 1919968; active = well fitted curve in the direction sought with a large enough effect in the repeat runs; an effect the other way counts as inactive or inconclusive; also: nearly all actives have a fitted effect of over 55% in size; also: potency is read from the fitted curve at half-maximal effect). A digest of the protocol: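 In human HaCaT keratinocytes stably expressing an ARE-driven luciferase, compound exposure lasted 23 h at 37 C under 5% CO2. Viable cells are quantified with a protease-based fluorogenic reagent (CellTiter-Fluor) read 1 h after addition.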

The nature of assay [2]: Nuclear factor erythroid 2-related factor 2/antioxidant responsive element (Nrf2/ARE) small molecule agonists: luciferase reporter gene qHTS assay in human keratinocytes (AID 1919969). Also: nearly all actives have a fitted effect of over 35% in size.
Assay [3] addresses KiSS-1 receptor (Homo sapiens) (UniProt Q969F8). Description: Human kisspeptin (KISS1R) small molecule agonists, calcium flux assay in KISS1R-HEK293 cells (AID 1920064; active = well fitted curve in the direction sought with a large enough effect in the repeat runs; an effect the other way counts as inactive or inconclusive). In outline: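 Concentration-response testing used 15 concentrations in triplicate on human KISS1R-expressing HEK293 cells. Calcium-dependent fluorescence (Ex/Em 480/540) was followed kinetically for 3 min after compound transfer.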
(Calcium flux is commonly read through the fluorescence of an indicator in the cells.)

The nature of assay [4]: G protein-coupled receptor (GPCR) small molecule agonists, calcium flux assay: HEK293 wild type cell line counter screen (AID 1920065). In outline:
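Fluorescence intensity signals activation. After overnight (18 h) culture and a 1 h calcium dye load at 37 C, compounds are added by pin tool and the plate read at 480/540 nm for 3 min in 1 s steps.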

The nature of assay [5]: p53 small molecule agonists, cell-based qHTS assay with human liver microsomes (AID 1963577).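 Also: p53 response element beta-lactamase reporter cells with liver microsomes plus NADPH.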 In outline:
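16 h, 37 C exposure of p53RE-bla cells to compounds with human liver microsomes and NADPH (0.5 mg/mL final each); detection via LiveBLAzer mixture, 2 h dark at room temperature.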
For orientation: qHTS replaces the single test concentration by a dilution series.

The nature of assay [6]: p53 small molecule agonists, cell-based qHTS assay with rat liver microsomes (AID 1963578). In outline: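 With rat liver microsomes and NADPH present (0.5 mg/mL final each), p53RE-bla cells are treated with compound for 16 h at 37 C. LiveBLAzer detection mixture is then applied for 2 h at room temperature in the dark.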
Assay [7] is described as follows: p53 small molecule agonists, cell-based qHTS assay with human liver microsomes: qHTS cell viability counter screen (AID 1963579). Also: nearly all actives have a fitted effect of over 45% in size. A digest of the protocol:
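In this multiplexed counter screen, the reporter plates were subsequently treated with CellTiter-Glo so that cell viability, reflected by luminescence, could be recorded for p53RE-bla cells dosed 16 h with compounds under microsomal activation (HLM and NADPH).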

A short description of assay [8]: p53 small molecule agonists, cell-based qHTS assay with rat liver microsomes: qHTS cell viability counter screen (AID 1963580). Also: nearly all actives have a fitted effect of over 45% in size. A digest of the protocol:
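Counter screen for cytotoxicity under metabolic activation: rat liver microsomes and NADPH, 0.5 mg/mL final each, added with compounds to p53RE-bla HCT-116 cells; 16 h at 37 C, then ATP luminescence read.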

Assay [9] in a line: p53 small molecule agonists, cell-based qHTS assay: qHTS cell viability counter screen (AID 1963581). Also: nearly all actives have a fitted effect of over 45% in size. In outline:
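Luminescence from CellTiter-Glo, reflecting ATP content, serves as the cytotoxicity measure; it is taken after the 2 h reporter substrate step in HCT-116 p53RE-bla cells dosed for 16 h at 37 C.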

A short description of assay [10]: p53 small molecule agonists, cell-based qHTS assay (AID 1963582; active = well fitted activation curve with a large enough effect in the signal ratio in the repeat runs, not every such curve was filed as active; the % refers to the signal ratio; also: potency is read from the fitted curve at half-maximal effect). A digest of the protocol: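 After plating, p53RE-bla cells sat 5 h in the incubator; compounds or DMSO vehicle were pinned in; a 16 h incubation at 37 C followed; FRET substrate was added and, 2 h later at RT, fluorescence was measured.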
In assay [11] the target is 5-hydroxytryptamine receptor 2A (Homo sapiens) (UniProt P28223). Description: 5-hydroxytryptamine receptor 2A (HTR2A) small molecule antagonists, cell-based qHTS assay (AID 1963586). Also: nearly all actives have a fitted effect of over 45% in size. In outline: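 CHO cells stably expressing human HTR2A were plated for 18 h at 37 C, then loaded with calcium dye for 1 h. Compounds were preincubated 5 min at room temperature before DOI (4 nM solution) was added. Kinetic fluorescence was read for 3 min.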

The target is the same in assay [12]. Nature of the assay: 5-hydroxytryptamine receptor 2A (HTR2A) small molecule agonists, cell-based qHTS assay (AID 1963587). Also: nearly all actives have a fitted effect of over 30% in size. Also: potency is read from the fitted curve at half-maximal effect. A digest of the protocol:
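HTR2A-CHO cells, plated 18 h at 37 C/5% CO2, dye-loaded 1 h at 37 C; compounds in DMSO added by pin tool (agonist mode). Intracellular calcium flux read as kinetic fluorescence on FDSS over 2 min at 1 s intervals.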

Assay [13] addresses Muscarinic acetylcholine receptor M1 (Homo sapiens) (UniProt P11229). Description: Cholinergic receptor muscarinic 1 (CHRM1) small molecule antagonists, cell-based qHTS assay (AID 1963588). Also: nearly all actives have a fitted effect of over 40% in size. In outline:
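Compounds were tested at 15 concentrations in three independent runs. Dye-loaded CHRM1-CHO cells were exposed 5 min at room temperature before stimulation by acetylcholine added at 50nM. Intracellular calcium was read kinetically on FDSS for 3 min.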

For assay [14] the target is unchanged. Nature of the assay: Cholinergic receptor muscarinic 1 (CHRM1) small molecule agonists, cell-based qHTS assay (AID 1963589). Also: nearly all actives have a fitted effect of over 35% in size. In outline: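 Fluorescent calcium dye reports M1 activation in stably transfected CHO cells. Compounds, 15 concentrations, added after 1 h dye loading at 37 C; kinetic reading at 1 sec intervals.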
A short description of assay [15]: cAMP Responsive Elements (CRE) small molecule antagonists, cell-based qHTS assay (AID 1963591; active = well fitted inhibition curve with a large enough effect in the signal ratio in the repeat runs, not every such curve was filed as active; the % refers to the signal ratio). A digest of the protocol:
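Stimulation used NKH477 at a final 0.25 uM for 3 h in compound-treated CRE-bla HEK293T cells, seeded 18 h beforehand. Reporter activity was measured with LiveBLAzer B/G FRET substrate after 2 h at room temperature.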

In assay [16] the target is D(2) dopamine receptor (Homo sapiens) (UniProt P14416). Nature of the assay: Dopamine D2 receptor (DRD2) small molecule agonists, cell-based qHTS assay (AID 1963594). Also: nearly all actives have a fitted effect of over 35% in size. In outline:
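HEK293 cells stably expressing DRD2 were cultured 24 h at 37 C, then given Ro20-1724 (0.1 mM final) and compounds for 10 min at room temperature. NKH477 (200nM) was then added for 30 min. cAMP was read by HTRF.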

Assay [17] shares this target. Nature of the assay: Dopamine D2 receptor (DRD2) small molecule antagonists, cell-based qHTS assay (AID 1963595; active = well fitted inhibition curve with a large enough effect in the signal ratio in the repeat runs, with a control signal flat; the % refers to the signal ratio; also: potency is read from the fitted curve at half-maximal effect). A digest of the protocol:
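Antagonist mode in DRD2-HEK293 cells: after compound addition with 0.1 mM Ro20-1724, cells received quinpirole (12 nM) and NKH477 (200 nM) for 30 min at room temperature; HTRF cAMP read after 1 h detection.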

Assay [18] can be described thus: cAMP Responsive Elements (CRE) small molecule agonists, cell-based qHTS assay (AID 1963590). A digest of the protocol:
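Compound exposure lasted 3 h at 37 C/5% CO2 in CRE-bla HEK 293T cells grown in assay medium with 10% dialyzed FBS and 25 mM HEPES. Reporter signal came from LiveBLAzer B/G FRET substrate, 2 h, room temperature.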

In assay [19] the target is Beta-2 adrenergic receptor (Homo sapiens) (UniProt P07550). Nature of the assay: Adrenergic beta2 receptor (ADRB2) small molecule antagonists, cell-based qHTS assay (AID 1963592). Also: nearly all actives have a fitted effect of over 50% in size. Also: potency is read from the fitted curve at half-maximal effect. In outline: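 Assay format: CHO-ADRB2 cells, 18-20hr seeding at 37C/5% CO2, then compound plus 1nM isoproterenol agonist mix for 0.5hr RT. Homogeneous time-resolved fluorescence cAMP detection after 1hr, expressed as 665/615 nm ratio.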

Assay [20] has the same target. Description: Adrenergic beta2 receptor (ADRB2) small molecule agonists, cell-based qHTS assay (AID 1963593).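 Also: CHO cells stably overexpressing human ADRB2.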 A digest of the protocol:
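CHO cells stably over-expressing ADRB2 were plated overnight at 37C, then dosed with compounds plus a stimulation mix containing 100uM IBMX and 25uM Ro-20-1724 for 0.5hr at room temperature. cAMP was measured by HTRF competition, 1hr.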

Sequence of 5-hydroxytryptamine receptor 2A (Homo sapiens) (P28223 whole entry, looked up): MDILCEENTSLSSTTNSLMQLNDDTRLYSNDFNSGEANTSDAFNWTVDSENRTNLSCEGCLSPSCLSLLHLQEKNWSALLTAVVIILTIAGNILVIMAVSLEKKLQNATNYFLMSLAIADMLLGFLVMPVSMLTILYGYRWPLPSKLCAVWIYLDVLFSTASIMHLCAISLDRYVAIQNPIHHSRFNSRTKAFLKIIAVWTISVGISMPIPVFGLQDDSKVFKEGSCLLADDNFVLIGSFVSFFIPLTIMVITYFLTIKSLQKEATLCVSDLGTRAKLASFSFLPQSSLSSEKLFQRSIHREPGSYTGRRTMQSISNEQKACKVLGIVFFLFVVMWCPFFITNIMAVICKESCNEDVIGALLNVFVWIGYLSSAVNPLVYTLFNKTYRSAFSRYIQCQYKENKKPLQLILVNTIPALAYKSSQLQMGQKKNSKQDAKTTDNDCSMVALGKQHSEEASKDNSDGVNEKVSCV
Sequence of D(2) dopamine receptor (Homo sapiens) (P14416 whole entry, looked up): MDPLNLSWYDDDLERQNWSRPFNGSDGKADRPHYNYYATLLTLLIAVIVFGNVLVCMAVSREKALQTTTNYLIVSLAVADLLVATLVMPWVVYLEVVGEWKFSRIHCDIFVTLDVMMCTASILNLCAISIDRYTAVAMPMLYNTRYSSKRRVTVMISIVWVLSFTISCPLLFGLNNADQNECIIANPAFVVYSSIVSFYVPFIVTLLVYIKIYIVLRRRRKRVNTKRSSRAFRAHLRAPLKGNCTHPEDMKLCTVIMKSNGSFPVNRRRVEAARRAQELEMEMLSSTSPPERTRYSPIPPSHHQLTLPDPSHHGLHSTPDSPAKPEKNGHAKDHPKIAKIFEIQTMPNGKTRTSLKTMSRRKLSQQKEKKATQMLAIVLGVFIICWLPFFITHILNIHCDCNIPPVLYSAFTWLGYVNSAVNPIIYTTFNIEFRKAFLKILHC
Sequence of Muscarinic acetylcholine receptor M1 (Homo sapiens) (P11229 whole entry, looked up): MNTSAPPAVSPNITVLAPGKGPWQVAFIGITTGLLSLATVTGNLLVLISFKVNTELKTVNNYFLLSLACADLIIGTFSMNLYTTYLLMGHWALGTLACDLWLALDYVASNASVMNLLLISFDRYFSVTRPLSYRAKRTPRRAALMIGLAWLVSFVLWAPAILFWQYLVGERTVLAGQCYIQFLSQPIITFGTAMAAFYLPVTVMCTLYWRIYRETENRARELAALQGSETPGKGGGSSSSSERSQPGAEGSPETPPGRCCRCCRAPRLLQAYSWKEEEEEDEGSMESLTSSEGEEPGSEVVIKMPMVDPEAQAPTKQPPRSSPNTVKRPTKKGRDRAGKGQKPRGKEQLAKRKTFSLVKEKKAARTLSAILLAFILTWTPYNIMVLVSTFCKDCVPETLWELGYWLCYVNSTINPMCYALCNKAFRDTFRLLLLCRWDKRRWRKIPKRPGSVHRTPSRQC
Sequence of KiSS-1 receptor (Homo sapiens) (Q969F8 whole entry, looked up): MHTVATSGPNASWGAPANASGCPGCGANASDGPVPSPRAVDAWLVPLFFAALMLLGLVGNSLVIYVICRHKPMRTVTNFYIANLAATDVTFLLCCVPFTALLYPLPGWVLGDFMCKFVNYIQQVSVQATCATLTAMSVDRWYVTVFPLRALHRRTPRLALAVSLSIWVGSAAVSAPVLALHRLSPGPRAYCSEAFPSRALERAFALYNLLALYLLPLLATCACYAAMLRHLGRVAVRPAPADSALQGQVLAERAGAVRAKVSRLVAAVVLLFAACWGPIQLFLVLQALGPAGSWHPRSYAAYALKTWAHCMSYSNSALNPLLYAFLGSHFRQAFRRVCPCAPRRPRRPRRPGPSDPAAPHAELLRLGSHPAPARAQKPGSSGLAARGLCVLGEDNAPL
Sequence of Beta-2 adrenergic receptor (Homo sapiens) (P07550 whole entry, looked up): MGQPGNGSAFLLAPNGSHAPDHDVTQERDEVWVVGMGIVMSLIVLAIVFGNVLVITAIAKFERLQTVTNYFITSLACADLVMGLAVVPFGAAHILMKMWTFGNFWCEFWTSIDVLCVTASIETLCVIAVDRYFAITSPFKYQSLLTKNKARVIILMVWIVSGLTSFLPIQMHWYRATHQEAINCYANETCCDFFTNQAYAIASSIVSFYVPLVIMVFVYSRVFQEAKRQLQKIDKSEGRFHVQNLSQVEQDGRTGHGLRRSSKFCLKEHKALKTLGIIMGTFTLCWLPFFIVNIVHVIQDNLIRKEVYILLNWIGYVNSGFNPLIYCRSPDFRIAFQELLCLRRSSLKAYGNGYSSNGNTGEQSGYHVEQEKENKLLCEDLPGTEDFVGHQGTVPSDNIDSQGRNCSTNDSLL

For `CC(=O)Nc1ccc(S(=O)(=O)Nc2cc(C)on2)cc1`, the Potency entry in [1], in [2], in assay [5], in assay [6], in assay [7] and in assay [8] was “inactive” throughout. Moreover, the Potency entry in [9], in assay [10], in assay [11], in assay [12], in assay [13] and in assay [14] was “inactive” in each case. The Potency entry in [15], in assay [16] and in [17] was “inactive” in each case. The outcome in assay [3] and in assay [4] was inactive.
Turning to `CCCCCCC`, the Potency result in assay [1], in [2], in [5], in assay [6], in assay [7] and in [8] was “inactive” throughout. Further, the Potency result in [9], in assay [10], in [11], in [12], in [14] and in assay [18] was “inactive” each time. In addition, the Potency result in [15], in assay [19], in assay [20], in assay [16] and in assay [17] was “inactive” throughout. The result in [3] and in assay [4] was inactive.
On to `CCCCCCCCCC(=O)OCC`, for which the Potency result in [1], in [2], in [5], in [6], in assay [7] and in [8] was “inactive” throughout. Further, the Potency entry in [9], in assay [10], in [11], in [12], in assay [13] and in [14] was “inactive” throughout. The Potency entry in assay [18], in assay [15], in [16] and in assay [17] was “inactive” throughout. Also, the outcome in assay [3] and in assay [4] was inactive.
For the molecule `CCCc1ncc(C(=O)O)s1`, the Potency result in assay [1], in assay [2], in [5], in assay [6], in assay [7] and in assay [8] was “inactive” in each case. Also, the Potency entry in assay [9], in [10], in assay [11], in assay [12], in assay [13] and in [14] was “inactive” in each case. Moreover, the Potency result in assay [18], in assay [15], in [16] and in assay [17] was “inactive” in each case. For the same molecule, the outcome in assay [3] and in assay [4] was inactive.
In the case of `CCCCCCCCOCCCN`, the values for the Potency in assay [1] and in [12] were 68.6 µM (active) and 24.5 µM (active), respectively. Besides, the Potency result in assay [2], in [5], in [6], in [7], in [8] and in assay [9] was “inactive” each time. Further, the Potency entry in assay [10], in [13], in assay [18], in assay [15], in assay [19] and in [16] was “inactive” each time. Moreover, the result in assay [3] and in assay [4] was inactive.
As for `COc1cc(N)c(Cl)cc1C(=O)NC1CCN(CCCOc2ccc(F)cc2)CC1OC` (stereo unspecified), the Potency entry in [1], in [2], in assay [5], in assay [6], in [7] and in assay [8] was “inactive” each time. In addition, the Potency result in [9], in [10], in assay [15] and in [16] was “inactive” throughout. Also, the result in [3] and in [4] was inactive. The Potency was 23.7 µM (active) in assay [19] and 11.9 µM (active) in [17].
`O=C(O)c1c(O)c(-c2ccccc2)nc2ccccc12`: the Potency result in assay [1], in assay [2], in assay [5], in [6], in assay [7] and in assay [8] was “inactive” in each case. For the same molecule, the Potency result in [9], in assay [11], in assay [13], in [14], in assay [18] and in [15] was “inactive” throughout. The Potency result in assay [19], in assay [16] and in assay [17] was “inactive” in each case. In addition, the outcome in [3] and in [4] was inactive. For the same molecule, the Potency in assay [10] was 19.9 µM (active).
For `CC(C)=CCC/C(C)=C/CC/C(C)=C/C(=O)OCC(=O)[C@@]1(O)CC[C@H]2[C@@H]3CCC4=CC(=O)C=C[C@]4(C)[C@H]3[C@@H](O)C[C@@]21C`, the Potency in assay [1] is 6.68 µM (active). Further, the Potency result in assay [2], in assay [5], in assay [6], in [7], in [8] and in assay [9] was “inactive” each time. Also, the Potency result in assay [12], in [13], in assay [14], in assay [18], in assay [15] and in [19] was “inactive” throughout. Further, in [16], the Potency entry is “inactive”. The outcome in assay [3] and in assay [4] was inactive.
